The AC50 is the midpoint of the concentration-response curve, whichever way the signal moves.

Drawing on PubChem BioAssay (EPA / NIEHS), this text covers outcome and AC50 for 19 compounds.

The nature of experiment [1]: ATG_GLI_CIS: Attagene CIS-FACTORIAL HepG2 Assay for human Zinc Finger Protein GLI1 (AID 2282945). To be noted: HepG2, Attagene cis-factorial reporter mRNA, GLI element; actives raise or lower the signal. In a few lines: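 Transiently transfected HepG2 cells report endogenous transcription factor activity via cis-element-driven reporter units. After 24 h compound exposure, reporter mRNA was measured by RT-PCR with capillary electrophoresis; bidirectional fitting against DMSO baseline.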

A short description of experiment [2]: ATG_GRE_CIS: Attagene CIS-FACTORIAL HepG2 Assay for human Glucocorticoid Response Elements (GRE) (AID 2282947). To be noted: HepG2 GRE cis-reporter, Attagene multiplex mRNA; actives raise or lower the signal. In a few lines:
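Fluorescence intensity of reporter-specific cDNA fragments, separated by capillary electrophoresis, provides the signal. Constructs carry cis-regulating promoters in transiently transfected HepG2 liver cells; 24 h incubation; fitting is bidirectional against DMSO.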

A short description of experiment [3]: ATG_ISRE_CIS: Attagene CIS-FACTORIAL HepG2 Assay for human Interferon Regulatory Factor 1 (IRF1) binding to an Interferon-Stimulated Response Element (ISRE) (AID 2282948). The settings on record: HepG2 ISRE cis-reporter (Attagene), mRNA transcription readout; actives raise or lower the signal. Put shortly:
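Endogenous transcription factor activity read as reporter transcript abundance via RT-PCR and capillary electrophoresis. HepG2 cells transiently transfected, 24 h chemical exposure. Gain or loss fitted against DMSO baseline.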

A short description of experiment [4]: ATG_M_32_CIS: Attagene CIS-FACTORIAL HepG2 Assay for M32 Transcription Factor (Internal Marker) (AID 2282949).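 Also: background control marker of the multiplexed CIS panel rather than a real target.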 To be noted: HepG2 Attagene cis-factorial M32 reporter, mRNA; actives raise or lower the signal. Put shortly:
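HepG2 transfectants (cis-regulated reporter transcription units) dosed 24 h. Reporter mRNA by RT-PCR plus CE, analysed as gain or loss relative to DMSO.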

A short description of experiment [5]: ATG_M_06_CIS: Attagene CIS-FACTORIAL HepG2 Assay for M06 Transcription Factor (Internal Marker) (AID 2282950). To be noted: HepG2 Attagene CIS-FACTORIAL M06 internal marker reporter; actives raise or lower the signal. In a few lines:
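One of many multiplexed endpoints: HepG2 reporter mRNA after 24 h dosing, detected by RT-PCR and capillary electrophoresis fluorescence; gain or loss of signal analysed against DMSO.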

In experiment [6] the target is Hypoxia-inducible factor 1-alpha (Homo sapiens) (UniProt Q16665). As to the kind of experiment: ATG_HIF1a_CIS: Attagene CIS-FACTORIAL HepG2 Assay for human Hypoxia Inducible Factor 1 (HIF1A) (AID 2282951). The settings on record: HepG2 Attagene cis-factorial HIF1a reporter transcription; actives raise or lower the signal. Put shortly:
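Cis-element reporter constructs were transiently transfected into HepG2 cells, which were treated for 24 h; reporter RNA was reverse-transcribed, amplified, labelled and resolved by capillary electrophoresis.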

Experiment [7] deals with Hepatocyte nuclear factor 6 (Homo sapiens) (UniProt Q9UBC0). The experiment is described as follows: ATG_HNF6_CIS: Attagene CIS-FACTORIAL HepG2 Assay for human Hepatocyte Nuclear Factor 6 (HNF6) (AID 2282952). The settings on record: HepG2 Attagene cis-factorial HNF6 reporter transcription; actives raise or lower the signal. In a few lines: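 First, HepG2 cells were transfected with the multiplexed cis reporter library and dosed with chemical for 24 h. Next, RNA was reverse-transcribed, PCR-amplified and fluorescently labelled. Finally, HpaI-digested fragments were read by capillary electrophoresis.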

In experiment [8] the target is Heat shock factor protein 1 (Homo sapiens) (UniProt Q00613). As to the kind of experiment: ATG_HSE_CIS: Attagene CIS-FACTORIAL HepG2 Assay for human Heat Shock Transcription Factor 1 (HSE) (AID 2282953). To be noted: HepG2 HSE cis-reporter, Attagene RNA transcription; actives raise or lower the signal. In a few lines: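 Using HepG2 with transfected cis-driven reporter constructs, compound effects on endogenous factor activity are scored as reporter mRNA change at 24 h. Detection: RT-PCR, HpaI digestion, capillary electrophoresis; bidirectional fitting to DMSO.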

The nature of experiment [9]: ATG_MRE_CIS: Attagene CIS-FACTORIAL HepG2 Assay for human Metal Responsive Element (MRE) (AID 2282954). The settings on record: HepG2 MRE cis-reporter transcription, Attagene multiplex; actives raise or lower the signal. In a few lines:
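Measured here is mRNA induction from an MRE cis-element reporter in HepG2 after 24 h, quantified by fluorescence of labelled RT-PCR products on capillary electrophoresis; gain- and loss-of-signal fits use DMSO as baseline.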

Experiment [10] addresses Bile acid receptor (Homo sapiens) (UniProt Q96RI1). The experiment is described as follows: ATG_IR1_CIS: Attagene CIS-FACTORIAL HepG2 Assay for human Nuclear Receptor Subfamily 1 Group H Member 4 (NR1H4), IR1 submotif (AID 2282946). The settings on record: IR1 reporter transcription, actives raise or lower the signal. Put shortly:
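Fluorescence of capillary-separated, HpaI-digested RT-PCR reporter products gave IR1-element mRNA induction in HepG2 cells 24 h after dosing. Endogenous transcription factors drove the cis-regulated reporters; activity was fitted bidirectionally against DMSO.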

Molecules are shown by their SMILES. Where “and” joins values, the source holds several entries; their conditions need not be identical. Equal values may be shown once. More than one record can exist for a structure, and the calls need not agree. Calls of active or inactive are those of the source. The calls were made as follows: active = hit-call score of the fitted dose curve at least 0.9, where 1 is the maximum; inactive = score below 0.9.

Sequence of Heat shock factor protein 1 (Homo sapiens) (Q00613 whole entry, looked up): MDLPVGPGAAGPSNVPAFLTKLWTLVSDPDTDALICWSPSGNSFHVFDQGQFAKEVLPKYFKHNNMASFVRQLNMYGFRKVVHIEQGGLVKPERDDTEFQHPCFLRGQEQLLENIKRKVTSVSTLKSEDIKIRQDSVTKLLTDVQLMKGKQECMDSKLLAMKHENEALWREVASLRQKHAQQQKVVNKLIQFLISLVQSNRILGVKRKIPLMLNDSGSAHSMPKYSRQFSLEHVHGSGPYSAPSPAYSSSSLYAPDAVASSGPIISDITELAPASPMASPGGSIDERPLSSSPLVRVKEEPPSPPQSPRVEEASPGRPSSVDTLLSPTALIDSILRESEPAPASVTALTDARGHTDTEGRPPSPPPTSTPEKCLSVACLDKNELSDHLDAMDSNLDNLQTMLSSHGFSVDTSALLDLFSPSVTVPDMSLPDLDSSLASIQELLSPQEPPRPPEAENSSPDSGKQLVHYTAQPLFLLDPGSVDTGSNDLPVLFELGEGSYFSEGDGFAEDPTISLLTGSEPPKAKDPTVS
Sequence of Hypoxia-inducible factor 1-alpha (Homo sapiens) (Q16665 whole entry, looked up): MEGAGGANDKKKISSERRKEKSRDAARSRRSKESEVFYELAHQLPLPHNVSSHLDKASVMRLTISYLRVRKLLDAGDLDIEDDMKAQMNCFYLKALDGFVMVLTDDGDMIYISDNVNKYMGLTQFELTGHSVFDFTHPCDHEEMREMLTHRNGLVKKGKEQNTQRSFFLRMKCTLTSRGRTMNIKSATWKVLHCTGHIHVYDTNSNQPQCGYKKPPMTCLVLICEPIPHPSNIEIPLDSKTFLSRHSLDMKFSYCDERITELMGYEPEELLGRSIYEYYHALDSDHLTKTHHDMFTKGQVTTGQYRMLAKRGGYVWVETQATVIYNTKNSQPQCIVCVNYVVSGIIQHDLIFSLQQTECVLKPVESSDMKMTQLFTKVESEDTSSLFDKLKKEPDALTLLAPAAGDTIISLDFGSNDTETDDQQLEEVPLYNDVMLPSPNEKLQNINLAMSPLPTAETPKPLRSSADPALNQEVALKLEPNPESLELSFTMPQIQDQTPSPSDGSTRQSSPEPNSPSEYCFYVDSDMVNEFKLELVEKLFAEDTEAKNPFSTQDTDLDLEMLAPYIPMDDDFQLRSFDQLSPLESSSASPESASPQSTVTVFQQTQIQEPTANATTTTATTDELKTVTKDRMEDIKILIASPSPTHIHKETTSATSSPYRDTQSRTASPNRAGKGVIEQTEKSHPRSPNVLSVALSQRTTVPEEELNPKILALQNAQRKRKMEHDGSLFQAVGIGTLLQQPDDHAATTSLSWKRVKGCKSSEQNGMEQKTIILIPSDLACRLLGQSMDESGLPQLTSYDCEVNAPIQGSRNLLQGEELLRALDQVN
Sequence of Hepatocyte nuclear factor 6 (Homo sapiens) (Q9UBC0 whole entry, looked up, the tested form may be a part): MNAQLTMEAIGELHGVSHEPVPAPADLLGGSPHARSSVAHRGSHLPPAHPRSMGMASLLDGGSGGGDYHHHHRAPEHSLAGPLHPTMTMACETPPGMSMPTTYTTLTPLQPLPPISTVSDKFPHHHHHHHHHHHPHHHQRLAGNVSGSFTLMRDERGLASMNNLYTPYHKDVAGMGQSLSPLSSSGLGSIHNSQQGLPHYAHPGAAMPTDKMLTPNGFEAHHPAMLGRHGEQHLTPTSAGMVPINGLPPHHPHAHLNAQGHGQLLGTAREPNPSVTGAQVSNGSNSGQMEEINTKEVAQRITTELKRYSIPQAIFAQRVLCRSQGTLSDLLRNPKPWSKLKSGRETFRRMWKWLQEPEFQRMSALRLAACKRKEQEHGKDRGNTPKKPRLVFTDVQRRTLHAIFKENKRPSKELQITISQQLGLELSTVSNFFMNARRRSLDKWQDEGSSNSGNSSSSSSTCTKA
Sequence of Bile acid receptor (Homo sapiens) (Q96RI1 whole entry, looked up): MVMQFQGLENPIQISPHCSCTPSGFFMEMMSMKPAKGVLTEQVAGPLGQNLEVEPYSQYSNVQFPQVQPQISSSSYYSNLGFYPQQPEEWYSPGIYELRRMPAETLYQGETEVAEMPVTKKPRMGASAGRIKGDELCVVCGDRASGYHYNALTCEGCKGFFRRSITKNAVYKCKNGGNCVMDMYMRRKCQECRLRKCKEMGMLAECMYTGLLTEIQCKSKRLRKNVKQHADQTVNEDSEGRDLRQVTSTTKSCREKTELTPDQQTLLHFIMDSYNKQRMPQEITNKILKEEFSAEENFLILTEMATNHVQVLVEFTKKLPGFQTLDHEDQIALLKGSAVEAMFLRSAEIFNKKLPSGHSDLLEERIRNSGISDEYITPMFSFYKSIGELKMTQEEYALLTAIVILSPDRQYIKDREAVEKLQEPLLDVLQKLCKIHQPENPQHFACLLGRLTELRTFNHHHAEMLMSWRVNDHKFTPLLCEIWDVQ

For the compound `OC1CCCCC1`, the compound was called inactive in experiment [1], in experiment [2], in [3], in experiment [4], in [5] and in experiment [6]. Besides, the compound was called inactive in experiment [7], in [8] and in experiment [9].

Take `CCCCC[C@H](O)CC(=O)CCc1ccc(O)c(OC)c1`: the compound was called inactive in experiment [1], in experiment [2], in experiment [3], in experiment [4], in experiment [5] and in experiment [6]. Besides, the compound was called inactive in [7], in experiment [8] and in [9]. In addition, the AC50 in experiment [10] was 149 µM (active).

With `O=C1OC2(c3ccccc31)c1cc(Br)c(O)c(Br)c1Oc1c2cc(Br)c(O)c1Br`, the call in experiment [1], in experiment [10], in experiment [2], in [3], in [4] and in [5] was inactive. Further, the compound was called inactive in experiment [6], in experiment [7], in [8] and in experiment [9]. For the same compound, the concentration at half-maximal activity (AC50) in experiment [9] was 76.3 µM (active).

In the case of `CCOC(=O)CC(O)(CC(=O)OCC)C(=O)OCC`, the outcome in [1], in [2], in [3], in [4], in [5] and in experiment [6] was inactive. Also, the compound was classed as inactive in experiment [7], in experiment [8] and in [9].

As for `CCN(CC)CCNc1ccc(CNC=O)c2sc3ccc(OC)cc3c(=O)c12`, the result in experiment [1], in [3], in experiment [4], in experiment [5] and in experiment [9] was inactive. In addition, the half-maximal activity concentration (AC50) in experiment [10] is 1.19 µM (active); in experiment [2], 1.85 µM (active); in experiment [6] it was 0.515 µM (active); in experiment [7], 0.947 µM (active); in experiment [8], 1.85 µM (active).

Turning to `Oc1cc2ccccc2c2ccccc12`, the compound was called inactive in [1], in experiment [10], in experiment [2], in [3], in [4] and in experiment [5]. Besides, the compound was classed as inactive in [6], in [7], in experiment [8] and in [9].

For `CCCCCCCCC(=O)O`, the result in [1], in experiment [2], in experiment [3], in experiment [4], in experiment [5] and in experiment [6] was inactive. Besides, the outcome in [7], in experiment [8] and in experiment [9] was inactive.

For `Nc1cccc2c(N)cccc12`, the call in experiment [1], in [10], in experiment [2], in experiment [3], in [4] and in experiment [5] was inactive. Also, the result in experiment [6], in experiment [7], in experiment [8] and in experiment [9] was inactive.

As for `CC1=C(/C=C/C(C)=C/C=C/C(C)=C/C(=O)O)C(C)(C)CCC1`, the result in experiment [1], in experiment [2], in [4], in experiment [5] and in experiment [7] was inactive. Also, the AC50 in experiment [3] is 54.4 µM (active) and 106 µM (active); in [8], 50.5 µM (active) and 93 µM (active); in experiment [9], 39.7 µM (active) and 55 µM (active).

Consider `CC(O)C(=O)O` (configuration not stated), for which the call in experiment [1], in [10], in experiment [3], in experiment [4], in experiment [5] and in [6] was inactive. In addition, the call in [7], in experiment [8] and in experiment [9] was inactive.

As for `CN(C)C=O`, the compound was classed as inactive in [1], in [10], in experiment [3], in experiment [4], in experiment [5] and in experiment [6]. Further, the compound was classed as inactive in experiment [7], in [8] and in experiment [9].

In the case of `CCCCC(CC)COC(=O)CCCCC(=O)OCc1ccccc1` (configuration not stated), the call in [1], in experiment [10], in experiment [2], in [3], in [4] and in experiment [5] was inactive. Moreover, the result in [6], in [7], in experiment [8] and in experiment [9] was inactive.

Regarding `CC(=O)NC1(c2cccc(F)c2)CCN(CC[C@@]2(c3ccc(Cl)c(Cl)c3)CN(c3ccccc3)C(=O)CO2)CC1`, the half-maximal activity concentration (AC50) in [1] was 50.7 µM (active); in [6] it was 8.61 µM (active); in experiment [8] it was 51.6 µM (active); in experiment [9] it was 45.5 µM (active). Besides, the compound was classed as inactive in experiment [10], in experiment [2], in experiment [3], in experiment [4], in experiment [5] and in experiment [7].

Regarding `ClC1=C(Cl)C(Cl)(Cl)C(Cl)=C1Cl`, the concentration at half-maximal activity (AC50) was 11.1 µM (active) and 6.27 µM (active) in experiment [1]; 14.6 µM (active) and 11.1 µM (active) in [3]; 8.06 µM (active) in [7]; 8.88 µM (active) and 5.39 µM (active) in experiment [8]; 20.2 µM (active) and 6.9 µM (active) in experiment [9]. The compound was called inactive in [2], in experiment [4], in experiment [5], in experiment [6] and in experiment [7].

Consider `CCCCCCCC(=O)O`, for which the outcome in experiment [1], in experiment [2], in experiment [3], in experiment [4], in [5] and in [6] was inactive. In addition, the call in experiment [7], in [8] and in experiment [9] was inactive.

For the compound `COCC(C)OCC(C)O` (configuration not stated), the result in experiment [1], in experiment [10], in [2], in experiment [3], in [4] and in experiment [5] was inactive. Besides, the result in experiment [6], in [7], in experiment [8] and in [9] was inactive.

For the compound `CCCCCCCCOC(=O)CCCCCCCCC(=O)OCCCCCCCC`, the compound was classed as inactive in [1], in experiment [10], in [2], in experiment [3], in experiment [4] and in [5]. Moreover, the outcome in experiment [6], in [7], in experiment [8] and in experiment [9] was inactive.

In the case of `NC(=O)N1C(=O)C(C(=O)c2cc(Cl)cs2)c2cc(F)c(Cl)cc21` (configuration not stated), the call in experiment [1], in experiment [10], in [2], in experiment [3], in [4] and in [5] was inactive. The result in experiment [7] and in experiment [8] was inactive. The AC50 in experiment [6] is 6.79 µM (active); in [9], 14.9 µM (active).

Regarding `O=[N+]([O-])c1ccc(O)cc1`, the call in experiment [1], in experiment [3], in experiment [4], in experiment [5], in experiment [6] and in experiment [7] was inactive. The outcome in experiment [8] and in [9] was inactive. In addition, in [6], the AC50 was 151 µM (active).
